Data on 16 compounds can be found in the supplement of paper PMC5641865, “A screen for kinase inhibitors identifies antimicrobial imidazopyridine aminofurazans as specific inhibitors of the Listeria monocytogenes PASTA kinase PrkA” (The Journal of Biological Chemistry, 2017).

± gives the standard deviation of the averaged measurements.
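Further: End-point A600 read in BHI broth at 37 °C with 2% DMSO, inhibition computed as (1 − OD with compound plus ceftriaxone ÷ OD with ceftriaxone only) × 100.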

In this test the test system is Listeria monocytogenes 10403S. In words: growth inhibition relative to ceftriaxone-alone control; higher = stronger potentiation of ceftriaxone growth inhibition. The following applies: 10 µM; ceftriaxone 1 ug/ml; 12 h.
As for `CC(C)n1nc(-c2ccc3oc(N)nc3c2)c2c(N)ncnc21`, the growth inhibition is -0.352 ± 1.4%.
Then `CCc1cc(Nc2nccc(-c3c(-c4ccc(OC)c(C(=O)Nc5c(F)cccc5F)c4)nc4ccccn34)n2)c(OC)cc1N1CCC(N2CCN(S(C)(=O)=O)CC2)CC1`, with 24.5 ± 8%.
For `O=C1NC(=O)C(c2ccccc2Cl)=C1Nc1cccc(O)c1`, the growth inhibition is -3.8 ± 3.6%.
Regarding `COc1ccc(-c2ccncc2)cc1C(N)=O`, the growth inhibition was -4.48 ± 7.1%.
In the case of `CCn1c(-c2nonc2N)nc2c(C#CCN)ncc(OCCCN)c21`, the growth inhibition was -1.03 ± 0.6%.
With `FC(F)(F)c1cccc(-c2nn3ncccc3c2-c2ccnc(Nc3ccc4c(c3)OCCO4)n2)c1`, the growth inhibition was -5.79 ± 1.8%.
Consider `O=C(Nc1cccc(Cl)c1)Nc1ncc(CCNc2ncnc3ccsc23)s1`, for which the growth inhibition stood at 94.4 ± 2%.
Regarding `CCOc1nccc2c1nc(-c1nonc1N)n2CC`, the growth inhibition came to 13.6 ± 0.53%.
Take `O=C(Nc1n[nH]c2cc(-c3ccccc3)ccc12)C1CC1`: the growth inhibition came out at 4.09 ± 0.32%.
Consider `CCOc1cc2ncc(C#N)c(Nc3ccc(OCc4ccccn4)c(Cl)c3)c2cc1NC(=O)/C=C/CN(C)C` [Neratinib (HKI-272)], for which the growth inhibition turned out to be 12.3 ± 9.7%.
On to `CC1(COc2ccc3c(c2)ncn3-c2ccc3cccc(N4CCC(N)CC4)c3n2)COC1`, for which the growth inhibition stood at 32 ± 14%.
With `O=C1NC(=O)/C(=C\c2ccc3nccnc3c2)S1`, the growth inhibition amounted to 13.5 ± 10%.
`COc1cccc(-c2cc(=O)c3ccccc3o2)c1N`: the growth inhibition was 6.7074 ± 0.0026%.
To `Nc1ncnc2c1c(-c1cnc3[nH]ccc3c1)nn2C1CCCC1` belongs 42.9 ± 23%.
On to `CS(=O)(=O)CCNCc1ccc(-c2ccc3ncnc(Nc4ccc(OCc5cccc(F)c5)c(Cl)c4)c3c2)o1` [Lapatinib Ditosylate (Tykerb)], for which the growth inhibition was 42 ± 16%.
For the compound `NC(=O)c1ccc2c(-c3ccnc(NCCCO)n3)c(-c3ccc(F)cc3)nn2c1`, the growth inhibition was -7.27 ± 16%.
